# Measurements taken from PubChem BioAssay (NCI).
# The panel holds about 83,000 compounds, 20% with a hit somewhere; the sample as a whole holds those more often.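 Single-concentration screen, 48 h exposure, 96-well plates. Endpoint: percent growth. Below 10 = active.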 The source made the active and inactive calls.
# Test system: SNB-19 CNS
# Assay: NCI-60 one-dose screen, 48 h (100 = growth as untreated, 0 = no growth, -100 = all killed)
# Conditions: 10 µM unless noted
row,SMILES,growth
1,O=C1/C(=C/c2ccc(O)cc2)COc2ccc(-c3ccccc3)cc21,109% (inactive)
2,CC(=O)N1N=C(c2cccc(Nc3ccncc3)c2)CC1c1ccc2c(c1)OCO2 (stereo not drawn),94.8% (inactive)
3,Clc1nc(Cl)c2ncn(CCOCCn3cnc4c(Cl)nc(Cl)nc43)c2n1,-89.3% (active)
4,COc1ccc(/C=C2\COc3ccc(-c4ccccc4)cc3C2=O)cc1O,71.8% (inactive)
5,Cc1c2c(cc[n+]1Cc1ccccc1)c1ccc(OCC3CCCCC3)cc1n2CC1CCCCC1,-90.7% (active)
6,CC[N+](CC)(CCCC(C)[N+]1(Cc2ccccc2)C(C)=CC=C1C)Cc1ccccc1 (stereo not drawn),92.6% (inactive)
7,CN1C(=O)N(C)[C@H]2NC(NN)=N[C@H]21,106% (inactive)
8,O=C(Nc1cccc(Cl)c1)Oc1c(Br)c(Br)c(Br)c(Br)c1Br,101% (inactive)
9,NC(=O)c1ncn(C2OC(CO)C(O)C2O)n1 (stereo not drawn),104% (inactive)
10,COc1cc(/C=C/C(=O)c2c(C)oc3nc[nH]c(=O)c23)ccc1O,97.3% (inactive)
11,COc1cc(NCCCN(CC(C)C)CC(C)C)c2ncccc2c1,99.9% (inactive)
12,O=[N+]([O-])c1cccc(-c2nc(-c3ccc(Cl)cc3Cl)cn2-c2ccccc2)c1,53.7% (inactive)
13,O=C(N/N=C/c1ccc(F)cc1)c1ccccc1Nc1cccc(C(F)(F)F)c1,90.2% (inactive)
14,COc1ccc(Cn2nc(-c3cc(OC)c(OC)c(OC)c3)c3c2CCc2cnoc2-3)cc1OC,65.4% (inactive)
15,Fc1ccc(C2CC(c3cccc(Nc4ccncc4)c3)=NN2c2ccccc2)cc1 (stereo not drawn),79% (inactive)
16,CCn1cc(C2NC(=O)c3ccccc3N2)c2cccc(C)c21 (stereo not drawn),32.9% (inactive)
17,Cc1nc2sc(C(=O)Nc3ccccc3)c(N)c2cc1C(=O)c1ccc(C(F)(F)F)cc1,96.3% (inactive)
18,CC(=O)c1c(C)[nH]c(-c2nc3ccc(N4CCN(C)CC4)cc3[nH]2)c1-c1ccccc1,33.2% (inactive)
19,CCC1(CC)NC(=O)c2c(c3ccc(Cl)c(Cl)c3n2C)C1C#N (stereo not drawn),85% (inactive)

row,SMILES,growth
1,O=C(Nc1ccc(F)cc1)c1c(NC(=O)C(F)(F)F)sc2c1CCCCC2,13.3% (inactive)
2,O=C(NCCN1CCOCC1)OCc1nc2nc(Cl)nc(N3CCOCC3)c2[nH]1,36.2% (inactive)
3,CC(C)[N+](C)(CCOC(COc1ccccc1)COc1ccccc1)C(C)C,86.2% (inactive)
4,COc1ccc(C(=O)c2cc3c(N)c(C(=O)Nc4cccc(Cl)c4C)sc3nc2C)cc1,39.9% (inactive)
5,COc1ccccc1/C=C1\Oc2cc(OCCCN3CCCC3)ccc2C1=O,91.2% (inactive)
6,CCc1nc(C)cn1C(=O)OCc1nc2nc(Cl)nc(N3CCOCC3)c2[nH]1,55.8% (inactive)
7,CN1CCN(c2cc(F)c(NC3=C(Cl)C(=O)c4ncccc4C3=O)c(F)c2)CC1,96.3% (inactive)
8,COc1ccc(Cl)cc1NC(=O)c1c(NC(=O)C(F)(F)C(F)(F)F)sc2c1CCCCC2,14.5% (inactive)
9,COc1ccccc1/C=C1\COc2ccc(-c3ccccc3)cc2C1=O,69.1% (inactive)
10,O=C(O)CCCCCCCCCCCCCCC(=O)O,99.1% (inactive)
11,NC(=O)C1(N2CCCCC2)CCN(CCCC(=O)c2ccc(F)cc2)CC1,32.3% (inactive)
12,CCN1C(=O)/C(=c2\sc3n(c2=O)NC2C(N=3)N(CC)C(=O)N2CC)c2ccccc21 (stereo not drawn),50.8% (inactive)
13,CCCCCCCCCCCCCCCC(=O)OC[C@@]1(O)C[C@@]23CC[C@@H]4C(C)(C)[C@H](O)CC[C@@]4(C)[C@@H]2CC[C@H]1C3,96.7% (inactive)
14,CCOC(=O)c1ccc(Nc2ccnc(SCC(=O)c3ccc(C#N)cc3)n2)cc1,89.9% (inactive)
15,O=S(=O)(c1cccc(NC2=Nc3cccc4cccc2c34)c1)N1CCCC1,77.8% (inactive)
16,COc1ccccc1N1CCN(C(=O)c2ccc3nc(NC(=O)c4ccc(NCCc5ccccc5)c([N+](=O)[O-])c4)sc3c2)CC1,95.2% (inactive)
17,CCN(CC)CCOC(COc1cc(C)cc(C)c1)COc1cc(C)cc(C)c1,47.5% (inactive)
18,COc1ccc(Nn2c(SCC(=O)Nc3nc(-c4ccc(Cl)cc4)cs3)nc(C)c2C)cc1,79.2% (inactive)
19,CC1=CC2(C)/C=C(C)/C=C\CC(O)/C=C3/C=CC(=C4C(=O)OC2(CC1C)C4=O)OC3 (stereo not drawn),56.4% (inactive)
